# Assay results from the supplement of paper PMC4206467.
# System: Perkinsus marinus PRA240
# Assay: ATP content (proliferation) relative to DMSO control; higher = more parasite growth (less inhibition)
# Details: 20 µM; 4 days
# Protocol: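 Perkinsus marinus PRA240 trophozoites (2-5x10^6 cells/ml, 100 µl, 96-well) were exposed once to MMV Malaria Box compounds at 20 µM (0.1% DMSO) in triplicate. ATP content (ATPlite bioluminescence) was read at day 4 post-exposure and normalised to DMSO + cells control wells (100% activity). Compounds were identified by joining plate and well to the Malaria Box list.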
row,SMILES,ATP content [%]
1,Cc1sc2ncnc(Sc3nc4ccccc4[nH]3)c2c1C,131
2,CC(C)(C)CC(C)(C)NCC(O)COc1ccc(Cl)cc1Cl (stereo not given),123
3,COc1cccc(Nc2nc(N)c3ccccc3n2)c1,9.11
4,CCOc1c(Br)cc(C2C(C(=O)OC)=CN(C)C=C2C(=O)OC)cc1OC,123
5,OC1=C2C(=Nc3ccccc3SC2c2ccc(Br)cc2)c2ccccc21 (stereo not given),45.9
6,COc1ccc2c(c1OC)C(=O)N1c3ccccc3N=C(c3ccc(C)cc3)CC21 (stereo not given),155
7,CC1CC(C)CN(C(=O)c2ccc(Cl)cc2Cl)C1 (stereo not given),135
8,O=C(Nc1ccc(Cl)cc1)N1CCN(c2ccc3nncn3n2)CC1,124
9,CCn1c(SCC(=O)Nc2cc(C(F)(F)F)ccc2Cl)nc2ccccc2c1=O,102
10,COc1ccc(CNC2CCN(c3ccc(NC(=O)c4cccc(Cl)c4)cc3)CC2)cc1OC,102
11,COc1ccc(C2NCCc3c2[nH]c2ccccc32)cc1CN1CCN(c2ccc(F)cc2)CC1 (stereo not given),171
12,O=C(NCC1Cc2cccc(-c3ccncc3)c2O1)c1csc2c1CCCC2 (stereo not given),114
13,Cc1ccc(-c2nc3ccccc3o2)cc1NCc1cc(Cc2ccccc2)ccc1O,77.3
14,CCOc1ccc(-n2cc(-c3ccccc3)c3c(SCc4cc(C)ccc4C)ncnc32)cc1,171
15,COc1ccc(C=C2SC(Nc3ccc(F)cc3)=NC2=O)c(OC)c1,60.7
16,Oc1ccc2ccccc2c1CNc1nc2ccccc2[nH]1,65.9
17,Cc1ccc(CSCc2ccc(C(=O)NC3CC3)o2)cc1,54.8
18,CN1CCN(c2c3c(c(C#N)c4nc5ccccc5n24)CCC3)CC1,140
19,CC(C)(C)c1ccc(C(=O)Nc2nc3ccccc3s2)cc1,57
20,O=C(Nc1ccc(-c2nc3cc(NC(=O)c4ccc(Cl)cc4)ccc3[nH]2)cc1)c1ccc(Cl)cc1,141

row,SMILES,ATP content [%]
1,CCCN(CCC)CCCNC(=O)c1cc2c(-c3ccc(OC)c(OC)c3)nn(C)c2s1,80.3
2,COc1ccc2nc(N)nc(C)c2c1,88
3,COc1ccccc1C(=O)ON=C(N)Cc1cccc2ccccc12,148
4,COc1ccc2c(c1)C1(Nc3ccccc3-c3nc4ccccc4n31)C(=O)N2 (stereo not given),113
5,CCOC(=O)c1cnc2ccc(OC)cc2c1NCc1ccccc1,69.3
6,CCc1ccc(Nc2cc(C)nc3nc(C)nn23)cc1,139
7,O=c1nc(C=Cc2ccc(Cl)cc2)oc2ccccc12,22.2
8,COc1ccc(Nc2nc(NCc3ccccc3)c3ccccc3n2)cc1,103
9,O=C1c2ccc3c4c(ccc(c24)C(=O)N1CCCCO)C(=O)N(CCCCO)C3=O,50.5
10,Cc1ccc(C)c(-c2csc(Nc3ccc(C)c(C)c3)n2)c1,93.6
11,Cc1ccccc1OCCSc1nc2ccc(NC(=O)c3cccs3)cc2s1,30.1
12,Nc1ccn(C2O[C@H](CO)[C@@H](O)[C@H]2O)c(=O)n1 (stereo not given in full),132
13,Oc1ccccc1CN1CCN(C(c2ccccc2)c2ccccc2)CC1,128
14,CCOc1cc2c(cc1OCC)C(c1cc(C)c(O)c(C)c1)NCC2 (stereo not given),133
15,COc1cc2c3cc1Oc1c(OC)c(OC)cc4c1C(Cc1ccc(O)c(c1)Oc1ccc(cc1)CC3N(C)CC2)N(C)CC4 (stereo not given),144
16,COc1ccc(OC)c(C2C3=C(CC(C)(C)CC3=O)N(c3ccc(Cl)c(Cl)c3)C3=C2C(=O)CC(C)(C)C3)c1,161
17,Oc1c(CN2CCN(c3ccccc3F)CC2)cc(Br)c2cccnc12,105
18,Cc1ccc2c(C)nc(Nc3nc(C)cc(-c4ccccc4)n3)nc2c1,93
19,O=C(Nc1cccc(C(F)(F)F)c1)c1cc(Cl)ccc1O,2.99
20,O=C(NC1CCN(Cc2ccccc2)CC1)c1cc(C(=O)NC2CCN(Cc3ccccc3)CC2)cc(C(=O)NC2CCN(Cc3ccccc3)CC2)c1,90.4
